Experimental data from PubChem BioAssay (Tox21).
Several values for one entry are separate records, joined by “and”; a condition that tells them apart may be missing. Identical values can stand only once. Records with an inconclusive call do not appear. Where a call stands in place of a potency, no number is given. A structure can be active in one record and inactive in another. Activity calls are given as the source filed them. Unless noted, calls follow the shape of the full dose curve.

Columns and labels:
[1] = qHTS assay to identify small molecule agonists of the peroxisome proliferator-activated receptor delta (PPARd) signaling pathway - cell viability counter screen (AID 743211; active = well fitted curve in the direction sought with a large enough effect in the repeat runs; an effect the other way counts as inactive or inconclusive; also: nearly all actives have a fitted effect of over 55% in size; also: potency is read from the fitted curve at half-maximal effect)
Summary of the method: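 Viability was measured as CellTiter-Glo luminescence (30 min, room temperature) in the same wells as the beta-lactamase readout. GeneBLAzer PPARd UAS-bla HEK293H cells received compound after 5 h plating and were incubated 17 h at 37 C.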

[2] = molecular target: Peroxisome proliferator-activated receptor delta (Homo sapiens) (UniProt Q03181); assay: qHTS assay to identify small molecule agonists of the peroxisome proliferator-activated receptor delta (PPARd) signaling pathway (AID 743212)
Summary of the method: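 GeneBLAzer UAS-bla HEK293H cells carrying a PPARδ construct were exposed to compounds at 37 °C. Beta-lactamase activity was read by FRET fluorescence after 2 h at room temperature with LiveBLAzer B/G substrate.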

[3] = qHTS assay to identify small molecule antagonists of the peroxisome proliferator-activated receptor delta (PPARd) signaling pathway - cell viability counter screen (AID 743213; active = well fitted curve in the direction sought with a large enough effect in the repeat runs; an effect the other way counts as inactive or inconclusive; also: nearly all actives have a fitted effect of over 50% in size)
Summary of the method: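 PPARd-bla HEK293H cells (3000/well) got compound plus 300 nM L165041 agonist for 17 h at 37 C. Viability in the same wells came from CellTiter-Glo luminescence after 30 min at room temperature.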

[4] = molecular target: Peroxisome proliferator-activated receptor delta (Homo sapiens) (UniProt Q03181); assay: qHTS assay to identify small molecule antagonists of the peroxisome proliferator-activated receptor delta (PPARd) signaling pathway (AID 743215; active = well fitted inhibition curve with a large enough effect in the signal ratio in the repeat runs, not every such curve was filed as active; the % refers to the signal ratio;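 also: cells stimulated with agonist L165041 at 300 nM final during compound exposure; series mostly up to about 62 µM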)
Summary of the method: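 Read-out is beta-lactamase FRET fluorescence, measured 2 h after substrate addition at room temperature. Beforehand, UAS-bla HEK293H cells carrying the PPARd reporter were exposed to compounds with L165041 at 300 nM final for 17 h at 37 C.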

[5] = qHTS assay to identify small molecule agonists of the farnesoid-X-receptor (FXR) signaling pathway - cell viability counter screen (AID 743218; active = well fitted curve in the direction sought with a large enough effect in the repeat runs; an effect the other way counts as inactive or inconclusive; also: nearly all actives have a fitted effect of over 45% in size; also: potency is read from the fitted curve at half-maximal effect)
Summary of the method: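 HEK 293T FXR-bla cells; 5 h pre-incubation, 16 h compound exposure at 37 C; LiveBLAzer substrate 2 h RT, then CellTiter-Glo 30 min RT, luminescence.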

[6] = qHTS assay to identify small molecule antagonists of the farnesoid-X-receptor (FXR) signaling pathway - cell viability counter screen (AID 743221; active = well fitted cell-killing curve with a large enough effect in the repeat runs, not every such curve was filed as active; also: nearly all actives have a fitted effect of over 50% in size; also: potency is read from the fitted curve at half-maximal effect)
Summary of the method: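 Cytotoxicity counter screen run in the FXR-bla reporter wells: HEK 293T cells exposed to compound with 50 uM (final) chenodeoxycholic acid for 16 h, 37 C, then viability measured by CellTiter-Glo luminescence after 30 min, room temperature.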

[7] = qHTS assay to identify small molecule agonists of the vitamin D receptor (VDR) signaling pathway - cell viability counter screen (AID 743224; active = well fitted curve in the direction sought with a large enough effect in the repeat runs; an effect the other way counts as inactive or inconclusive; also: nearly all actives have a fitted effect of over 50% in size; also: potency is read from the fitted curve at half-maximal effect)
Summary of the method: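 Luminescence from CellTiter-Glo, read after 30 min at room temperature, reports viability of VDR-bla cells treated with compounds for 16 h at 37C in the wells used for the beta-lactamase FRET read.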

[8] = qHTS assay to identify small molecule antagonists of the vitamin D receptor (VDR) signaling pathway - cell viability counter screen (AID 743225; active = well fitted curve in the direction sought with a large enough effect in the repeat runs; an effect the other way counts as inactive or inconclusive; also: nearly all actives have a fitted effect of over 50% in size; also: potency is read from the fitted curve at half-maximal effect)
Summary of the method: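 Cytotoxicity counter screen read by CellTiter-Glo luminescence (30 min, room temperature) in the same wells as the VDR-bla antagonist readout. HEK 293T VDR-UAS-bla cells had 16 h at 37C with compound and 3 nM (final) 1-alpha,25-dihydroxyvitamin D3, then 2 h with FRET substrate.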

[9] = qHTS assay to identify small molecule agonists of the NFkB signaling pathway - cell viability counter screen (AID 1159515); also: series mostly up to about 61 µM; nearly all actives have a fitted effect of over 55% in size
Summary of the method: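 Luminescence from CellTiter-Glo (30 min, room temperature) gives viability, measured in the same wells as the beta-lactamase reporter read. Cells were NFkB-bla ME-180, 2,000 per well, treated 5 hr with compounds.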

[10] = qHTS assay to identify small molecule agonists of the endoplasmic reticulum stress response signaling pathway (AID 1159516; active = well fitted activation curve with a large enough effect in the signal ratio in the repeat runs, not every such curve was filed as active; the % refers to the signal ratio)
Summary of the method: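 Read-out is beta-lactamase cleavage of a FRET substrate (405 nm excitation; 460 and 530 nm emissions) in ESRE-bla HeLa cells after a 5 hr compound exposure at 37 C. Substrate incubation ran 2 hr at room temperature.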

[11] = qHTS assay to identify small molecule agonists of the endoplasmic reticulum stress response signaling pathway - cell viability counter screen (AID 1159517)
Summary of the method: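 ESRE-bla HeLa cells, 1,500 per well, seeded overnight then treated with compounds for 5 hr at 37 C. After the beta-lactamase read, viability in the same wells is measured by CellTiter-Glo luminescence after 30 min at room temperature.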

[12] = qHTS assay to identify small molecule antagonists of the retinoid-related orphan receptor gamma (ROR-gamma) signaling pathway - cell viability counter screen (AID 1159520; active = well fitted curve in the direction sought with a large enough effect in the repeat runs; an effect the other way counts as inactive or inconclusive; also: nearly all actives have a fitted effect of over 50% in size)
Summary of the method: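 Tet-on ROR gamma CHO cells were given compounds for 2 hr, then doxycycline hyclate at 1 uM final, and incubated 16 hr at 37 C. Viability was measured as ATP content by CellTiter-Glo luminescence.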

[13] = molecular target: Nuclear receptor ROR-gamma (Homo sapiens) (UniProt P51449); assay: qHTS assay to identify small molecule antagonists of the retinoid-related orphan receptor gamma (ROR-gamma) signaling pathway (AID 1159521; active = well fitted curve in the direction sought with a large enough effect in the repeat runs; an effect the other way counts as inactive or inconclusive; also: nearly all actives have a fitted effect of over 50% in size; also: potency is read from the fitted curve at half-maximal effect)
Summary of the method: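 Antagonist read-out: drop in luminescence (ONE-Glo) from an RORE-LUC reporter in CHO cells with doxycycline-inducible ROR-gamma; 2 hr compound pretreatment, 1 uM doxycycline, 16 hr incubation at 37 C.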

[14] = qHTS assay to identify small molecule agonists of the AP-1 signaling pathway - cell viability counter screen (AID 1159525); also: nearly all actives have a fitted effect of over 55% in size
Summary of the method: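 AP-1-bla ME-180 cells in Opti-MEM with 0.5% dialyzed FBS, compound exposure 5 h at 37 C in 15-point titration. Viability read in the same wells as ATP content by CellTiter-Glo luminescence, normalised to tetra-n-octylammonium bromide and DMSO controls.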

[15] = qHTS assay to identify small molecule agonists of the AP-1 signaling pathway (AID 1159526)
[16] = molecular target: Retinoic acid receptor RXR-alpha (Homo sapiens) (UniProt P19793); assay: qHTS assay to identify small molecule agonists of the RXR signaling pathway (AID 1159527); also: nearly all actives have a fitted effect of over 35% in size; also: potency is read from the fitted curve at half-maximal effect
Summary of the method: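 Agonist-mode beta-lactamase reporter assay: HEK 293T RXR-alpha-UAS-bla cells treated 16 hr at 37 C with compounds, 9-cis retinoic acid as positive control. LiveBLAzer FRET substrate, 405 nm excitation, 460/530 nm emission.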

[17] = molecular target: Vitamin D3 receptor (Homo sapiens) (UniProt P11473); assay: qHTS assay to identify small molecule agonists of the vitamin D receptor (VDR) signaling pathway (AID 743222)
Summary of the method: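 VDR-bla cells, 2,000/well; 4 h preincubation 37C; cpd (DMSO) 16 h; LiveBLAzer B/G substrate 2 h RT; fluorescence intensity read.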

[18] = molecular target: Vitamin D3 receptor (Homo sapiens) (UniProt P11473); assay: qHTS assay to identify small molecule antagonists of the vitamin D receptor (VDR) signaling pathway (AID 743223; active = well fitted inhibition curve with a large enough effect in the signal ratio in the repeat runs, not every such curve was filed as active; the % refers to the signal ratio)
Summary of the method: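 Antagonist mode: compound added to VDR-bla cells alongside agonist 1alpha,25-dihydroxyvitamin D3 (3 nM final), incubation 16 h at 37C. Read-out is LiveBLAzer FRET fluorescence, 2 h at room temperature.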

[19] = molecular target: Bile acid receptor (Homo sapiens) (UniProt Q96RI1); assay: qHTS assay to identify small molecule antagonists of the farnesoid-X-receptor (FXR) signaling pathway (AID 743217; active = well fitted inhibition curve with a large enough effect in the signal ratio in the repeat runs, not every such curve was filed as active; the % refers to the signal ratio)
Summary of the method: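 HEK 293T FXR-UAS-bla, 5000 cells/well; compound + CDCA 50 uM final; 16 h, 37 °C; B/G FRET substrate 2 h RT; fluorescence.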

[20] = molecular target: Bile acid receptor (Homo sapiens) (UniProt Q96RI1); assay: qHTS assay to identify small molecule agonists of the farnesoid-X-receptor (FXR) signaling pathway (AID 743220; active = well fitted activation curve with a large enough effect in the signal ratio in the repeat runs, not every such curve was filed as active; the % refers to the signal ratio)
Summary of the method: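 Beta-lactamase reporter under UAS control in GeneBLAzer FXR HEK 293T cells (5000/well) measured with LiveBLAzer FRET substrate after 2 h at room temperature. Compound exposure lasted 16 h at 37C.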

Chain of Peroxisome proliferator-activated receptor delta (Homo sapiens) (Q03181 whole entry, looked up): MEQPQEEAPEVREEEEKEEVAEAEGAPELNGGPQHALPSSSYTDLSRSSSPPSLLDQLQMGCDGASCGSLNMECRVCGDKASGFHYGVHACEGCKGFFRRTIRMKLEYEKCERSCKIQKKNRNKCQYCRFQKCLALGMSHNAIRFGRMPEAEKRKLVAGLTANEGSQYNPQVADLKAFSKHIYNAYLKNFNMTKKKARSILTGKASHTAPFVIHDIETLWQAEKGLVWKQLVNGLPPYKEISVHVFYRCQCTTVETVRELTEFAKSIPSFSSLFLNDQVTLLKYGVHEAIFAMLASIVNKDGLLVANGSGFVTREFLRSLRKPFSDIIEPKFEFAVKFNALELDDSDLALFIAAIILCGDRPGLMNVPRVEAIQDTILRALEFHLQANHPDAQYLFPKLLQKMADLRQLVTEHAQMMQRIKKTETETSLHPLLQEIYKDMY
Chain of Retinoic acid receptor RXR-alpha (Homo sapiens) (P19793 whole entry, looked up): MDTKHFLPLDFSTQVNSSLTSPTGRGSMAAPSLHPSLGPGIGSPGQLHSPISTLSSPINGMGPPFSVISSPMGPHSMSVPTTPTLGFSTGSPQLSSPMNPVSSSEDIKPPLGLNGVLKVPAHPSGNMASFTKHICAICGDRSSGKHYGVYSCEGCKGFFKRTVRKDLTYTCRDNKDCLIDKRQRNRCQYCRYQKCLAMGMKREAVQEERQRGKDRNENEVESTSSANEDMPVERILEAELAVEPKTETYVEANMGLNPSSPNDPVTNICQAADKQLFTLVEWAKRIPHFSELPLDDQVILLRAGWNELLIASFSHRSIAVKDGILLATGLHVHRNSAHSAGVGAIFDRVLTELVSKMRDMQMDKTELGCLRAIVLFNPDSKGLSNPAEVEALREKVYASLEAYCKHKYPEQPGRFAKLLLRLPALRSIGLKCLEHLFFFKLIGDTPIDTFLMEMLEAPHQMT
Chain of Vitamin D3 receptor (Homo sapiens) (P11473 whole entry, looked up): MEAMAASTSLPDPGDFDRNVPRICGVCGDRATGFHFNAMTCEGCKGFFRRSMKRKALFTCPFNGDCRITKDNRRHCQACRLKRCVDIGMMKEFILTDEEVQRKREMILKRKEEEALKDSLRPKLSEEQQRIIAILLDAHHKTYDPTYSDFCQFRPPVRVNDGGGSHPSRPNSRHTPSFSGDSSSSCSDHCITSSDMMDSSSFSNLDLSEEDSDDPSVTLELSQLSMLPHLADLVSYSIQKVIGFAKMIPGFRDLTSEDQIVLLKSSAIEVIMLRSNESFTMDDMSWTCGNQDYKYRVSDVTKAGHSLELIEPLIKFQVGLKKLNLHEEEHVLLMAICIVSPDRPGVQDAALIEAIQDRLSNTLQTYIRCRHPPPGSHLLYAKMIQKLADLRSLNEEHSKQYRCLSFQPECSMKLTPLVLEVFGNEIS
Chain of Bile acid receptor (Homo sapiens) (Q96RI1 whole entry, looked up): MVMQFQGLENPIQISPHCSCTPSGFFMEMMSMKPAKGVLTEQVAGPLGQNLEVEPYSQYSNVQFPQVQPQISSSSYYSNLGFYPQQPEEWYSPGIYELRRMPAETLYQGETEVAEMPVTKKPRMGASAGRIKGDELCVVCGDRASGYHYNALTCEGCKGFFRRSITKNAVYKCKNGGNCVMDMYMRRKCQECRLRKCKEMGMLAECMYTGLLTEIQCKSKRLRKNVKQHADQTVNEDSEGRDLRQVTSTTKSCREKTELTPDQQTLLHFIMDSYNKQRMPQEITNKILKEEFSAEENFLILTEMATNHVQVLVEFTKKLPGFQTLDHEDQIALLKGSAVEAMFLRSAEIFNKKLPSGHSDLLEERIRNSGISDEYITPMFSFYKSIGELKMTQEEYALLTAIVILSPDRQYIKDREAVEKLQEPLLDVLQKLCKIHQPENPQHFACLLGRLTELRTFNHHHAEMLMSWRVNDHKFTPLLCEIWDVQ

Structure (SMILES)	Potency [1]	Potency [2]	Potency [3]	Potency [4]	Potency [5]	Potency [6]	Potency [7]	Potency [8]	Potency [9]	Potency [10]	Potency [11]	Potency [12]	Potency [13]	Potency [14]	outcome [15]	Potency [16]	outcome [17]	Potency [18]	Potency [19]	Potency [20]
CCCCCCCCC(=O)O	inactive	inactive	inactive	inactive	inactive	inactive	inactive	inactive	inactive	inactive	inactive	inactive	inactive	inactive	inactive	inactive				
CC(=O)OC(C)(C)C1CC=C(C)CC1 (stereo unspecified)	inactive	inactive	inactive	inactive	inactive	inactive	inactive	inactive	inactive	inactive	inactive	inactive	inactive	inactive	inactive	inactive	inactive	inactive		
COc1c(Cl)ccc(Cl)c1C(=O)O	inactive	inactive	inactive	inactive	inactive	inactive	inactive	inactive	inactive	inactive	inactive	inactive	inactive	inactive	inactive	inactive	inactive	inactive		
Cc1cc(C)c(O)c(C)c1	inactive	inactive		inactive	inactive	inactive	inactive	inactive	inactive	inactive	inactive	inactive	inactive	inactive	inactive	inactive			inactive	inactive
Cc1ncc(CO)c(CO)c1O	inactive	inactive	inactive	inactive	inactive	inactive	inactive	inactive	inactive	inactive	inactive	inactive	inactive	inactive	inactive	inactive	inactive	inactive	inactive	inactive
C=C1C[C@]23C[C@@]1(O)CC[C@H]2[C@@]12C=C[C@H](O)[C@@](C)(C(=O)O1)[C@H]2[C@@H]3C(=O)O	inactive	inactive		inactive	inactive	inactive	inactive	inactive	inactive	inactive	inactive	inactive	inactive	inactive	inactive	inactive	inactive	inactive	inactive	inactive
Cc1cc(CC(=O)O)n(C)c1C(=O)c1ccc(Cl)cc1	inactive	inactive	inactive	inactive	inactive	inactive	inactive	inactive	inactive	inactive	inactive		inactive	inactive	inactive	inactive	inactive	inactive	inactive	inactive
OC1CCCCC1	inactive	inactive		inactive	inactive	inactive	inactive	inactive	inactive	inactive	inactive		inactive	inactive	inactive	inactive	inactive	inactive		
CCCOC(=O)NCCCN(C)C	inactive		inactive		inactive	inactive	inactive	inactive	inactive	inactive	inactive		inactive	inactive	inactive	21.9 µM (active) and inactive	inactive	inactive		
COc1c2ccoc2cc2oc(=O)ccc12	inactive				inactive	inactive	inactive	inactive	inactive	inactive	inactive		inactive	inactive	inactive	inactive	inactive	inactive		
O=C(Cl)c1ccc(C(=O)Cl)cc1	inactive	inactive	inactive	inactive	inactive	inactive	inactive	inactive	inactive	inactive	inactive		inactive	inactive	inactive	inactive	inactive	inactive		
O=C(O)Cc1c[nH]c2ccccc12	inactive		inactive		inactive	inactive	inactive	inactive	inactive	inactive	inactive		inactive	inactive	inactive	inactive	inactive	inactive	inactive	inactive
CC(CN1c2ccccc2Sc2ccccc21)N(C)C (stereo unspecified)	49.5 µM (active) and 21.9 µM (active)				49.5 µM (active) and 27.5 µM (active)	49.5 µM (active)	49.5 µM (active) and 43.6 µM (active)	21.9 µM (active)	inactive	inactive	inactive		24.6 µM (active) and 54.5 µM (active)	inactive		inactive				
OCCOCCOCCOCCOCCO	inactive		inactive		inactive	inactive	inactive	inactive	inactive	inactive	inactive		inactive	inactive	inactive	inactive	inactive	inactive		
CC(C)(C)NC[C@H](O)COc1nsnc1N1CCOCC1	inactive		inactive		inactive	inactive	inactive	inactive	inactive	inactive	inactive		inactive	inactive	inactive	inactive	inactive	inactive		
CC(C=O)Cc1ccc(C(C)(C)C)cc1 (stereo unspecified)	inactive	inactive	inactive	inactive	inactive	inactive	inactive	inactive	inactive	inactive	inactive		inactive	inactive	inactive	inactive	inactive		inactive	inactive
OC[C@H]1O[C@@H](Oc2ccc(O)cc2)[C@H](O)[C@@H](O)[C@@H]1O	inactive	inactive		inactive	inactive	inactive	inactive	inactive	inactive	inactive	inactive		inactive	inactive	inactive	inactive	inactive	inactive		
